According to PubChem BioAssay:
Measured potencies and affinities stand elsewhere. The source made the active and inactive calls. The limit is not given here; nearly all actives have IC50 up to about 0.91 µM.

molecular target: Calcium-dependent protein kinase 4 (Plasmodium falciparum (isolate 3D7)) (UniProt Q8IBS5); assay: PfCDPK4 kinase inhibitors, biochemical, TCAMS library (AID 1159588); conditions: recombinant PfCDPK4, Kinase-Glo ATP depletion luminescence
Sequence (Q8IBS5 whole entry, looked up): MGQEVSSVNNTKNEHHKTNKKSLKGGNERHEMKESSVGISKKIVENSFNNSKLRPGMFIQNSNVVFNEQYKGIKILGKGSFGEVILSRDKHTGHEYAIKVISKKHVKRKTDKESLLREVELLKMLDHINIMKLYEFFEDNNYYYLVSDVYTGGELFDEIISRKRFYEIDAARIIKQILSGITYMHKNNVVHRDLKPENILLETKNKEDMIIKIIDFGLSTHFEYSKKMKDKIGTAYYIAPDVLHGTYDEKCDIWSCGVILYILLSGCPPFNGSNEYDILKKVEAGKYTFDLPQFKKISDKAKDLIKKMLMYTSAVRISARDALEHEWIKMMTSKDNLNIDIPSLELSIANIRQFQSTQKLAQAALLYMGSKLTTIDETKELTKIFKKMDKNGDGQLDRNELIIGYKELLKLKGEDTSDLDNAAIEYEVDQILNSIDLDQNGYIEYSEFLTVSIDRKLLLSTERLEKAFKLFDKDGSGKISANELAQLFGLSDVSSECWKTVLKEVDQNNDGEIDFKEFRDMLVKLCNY

outcome, inactive:
COc1ccc(OCCn2cc(C(=O)c3ccco3)c3ccccc32)cc1, COc1ccc(CN2CCC(NCc3cccc(C(F)(F)F)c3)CC2)cc1, C=CCN1C(=O)CN(S(=O)(=O)c2ccc(-n3nc(C)cc3C)cc2)C1=S, CN(C)CCCOc1cc(NC(=O)Nc2ccc(-c3ccncc3)c3ccccc23)ccc1I, CCOC(=O)c1ccc(N2CCN(c3cc(C)ccc3C)CC2)c(NC(=O)Nc2ccc(Cl)c(Cl)c2)c1, O=S(=O)(c1ccccc1Cl)N1CCCCC(c2ccc(C(F)(F)F)cc2)=N1, COc1ccc(CC2(c3ccc(F)cc3)N=C(N)N(CCCc3cccnc3)C2=O)cc1 (stereo not given), O=C(NC1CCCCC1)N(CCCn1ccnc1)Cc1csc(-c2ccc(CNCc3ccccc3)cc2)n1, CCC(CC)NCc1c(O)ccc2c(CNC(CC)CC)c(O)ccc12, O=S(=O)(Nc1cccc(CCN2CCCCC2CCN2CCCC2)c1)c1cccc2ccccc12 (stereo not given), CC(C)[C@H](NC(=O)c1c(CN2CCC(N3CCCCC3)CC2)c(-c2ccccc2)nc2cc(O)ccc12)c1ccccc1, COc1cc(NC(=O)c2sc(-c3ccc(Cl)cc3)cc2Cl)ccc1OCCN1CCCC1, COc1cc2nc(N3CCC(CNC(=O)c4cccc5cccnc45)CC3)nc(N)c2cc1OC, CNc1ccc(CNCc2ccc(-c3ccc(-c4nc5ccc(C(F)(F)F)cc5[nH]4)s3)cc2)cc1, COc1ccc(CN(C)CCCc2ccc(NC(=O)c3cccc4c(=O)c5cccc(F)c5[nH]c34)cc2)cc1OC, CCCC(C)Nc1nc(C)cc(N[C@@H](Cc2ccccc2)C(=O)NCc2cccc(F)c2)n1 (stereo not given in full), COC(=O)c1cccc(CNCc2cccc(-c3ccc(-c4nc5c(C)cccc5[nH]4)s3)c2)c1, COc1cc(NCCCCCNc2cc(Cl)nc3ccccc23)nc2ccccc12, CCN1CCN(c2ccc(NC(=O)c3cc4c(C)nn(-c5ccccc5)c4s3)cc2C)CC1, CC(C#N)Cc1ccc(-c2cnc(N)c3cc(-c4ccnc(N)n4)ccc23)cc1 (stereo not given), COc1ccc(C(=O)[C@H]2C[C@@H]2CN(C)CCC(O)c2ccc(Cl)c(Cl)c2)cc1 (stereo not given in full), Cc1ccc(OCC2CCN(c3ncc(C(=O)NC4CC4)cc3Cl)CC2)cc1, O=C(Nc1cccc(-c2cccc(-c3nc4ccccc4[nH]3)c2)c1)Nc1ccc2c(c1)OCO2, CCN1CCN(Cc2c(O)ccc3c(=O)c(Oc4cc(C)cc(C)c4)c(C(F)(F)F)oc23)CC1, c1ccc(C2=NN=C(c3ccccn3)[C@H]3[C@H]4C[C@@H]([C@@H]23)[C@@H]2[C@H]4[C@H]3C[C@@H]2c2ccccc23)nc1, CN(c1ccc(C(=O)N[C@@H](CCC(=O)O)C(=O)O)cc1)S(=O)(=O)c1ccc2nc(N)[nH]c(=O)c2c1, C=CCc1cc(Cc2cnc(N)nc2N)c2ccc(C)nc2c1OC, COc1c(Br)cc(Br)cc1-c1ccc(CN2C3CCCC2CCC3)[nH]1, Cc1cc(N[C@@H](Cc2ccccc2)C(=O)NCc2cccc(F)c2)nc(NCCOc2ccccc2)n1, Cn1c(N)c(N=O)c(=O)[nH]c1=O, O=C(Nc1cc(F)cc(-c2cccnc2)c1)c1ccc2c(=O)n(Cc3ccccc3)cnc2c1, Cn1ccc(C(=O)Nc2ccc3c(c2)CN(Cc2ccc(N4CCCC4)o2)CCC3)n1, COc1cc(OC)cc(-c2nn(-c3ccc([N+](=O)[O-])cc3C#N)c(=S)n2Cc2ccco2)c1, CCCCCN1CCCN(Cc2cccc(NC(=O)c3ccc(-c4ccccc4)cc3)c2)CC1, C[C@@H]1CCC[C@H](C)N1C[C@@H](O)CNS(=O)(=O)c1cccc(C(F)(F)F)c1, O=C1c2ccc([N+](=O)[O-])cc2C(=O)N1c1ccc2[nH]ncc2c1, NC(=NC1CC1)c1ccc2nc(CCCCCc3nc4ccc(C(N)=NC5CC5)cc4[nH]3)[nH]c2c1, COc1ccc(-c2ccc(NC(=O)c3ccc(F)cc3)cc2)cc1CN1CCCN(C)CC1, Cc1cccc(NC(c2cccs2)c2c(NC(=O)c3ccccc3)sc(C)c2C)n1 (stereo not given), CC1CCc2c(C(=O)N3CCc4ccccc4C3)csc2C1 (stereo not given)
